# Source: PubChem (National Center for Advancing Translational Sciences (NCATS))
# D2 antagonist – antagonists of human D2 dopamine receptor; hit rate 2% among 340,000; HEK293 TREx D2 cells, calcium flux, dopamine EC80; inhibition, % at 10 µM; P14416; in the data active = inhibition above about 30%; inactive = below that, where a call was filed; also: 0% is about no effect
# Target sequence (P14416 whole entry, looked up): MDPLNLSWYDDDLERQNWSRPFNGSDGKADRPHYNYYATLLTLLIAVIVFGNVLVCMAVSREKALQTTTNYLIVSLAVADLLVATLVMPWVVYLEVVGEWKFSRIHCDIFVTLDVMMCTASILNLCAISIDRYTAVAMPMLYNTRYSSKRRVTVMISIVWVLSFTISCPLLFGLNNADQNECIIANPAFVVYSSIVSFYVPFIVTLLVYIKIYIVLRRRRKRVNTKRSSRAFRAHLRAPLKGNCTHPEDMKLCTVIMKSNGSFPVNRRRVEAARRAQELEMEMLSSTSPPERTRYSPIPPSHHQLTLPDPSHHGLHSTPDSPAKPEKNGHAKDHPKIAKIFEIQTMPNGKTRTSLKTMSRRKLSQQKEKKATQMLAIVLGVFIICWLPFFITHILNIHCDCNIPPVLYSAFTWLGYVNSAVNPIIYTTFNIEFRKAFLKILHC
#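 Inhibition of EC80 dopamine-driven calcium flux, recorded kinetically, defines activity here; cells are a tetracycline-induced HEK293 T-REx line expressing force-coupled D2.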
# D2 PAM-1 – potentiates the human D2 dopamine receptor allosterically. hit rate 0.23% among 360,000. potentiation, % (concentration not given with the values). AID 624464. DiscoveRx D2 beta-arrestin cells, luminescence, 90 min; 100% = 57 uM dopamine signal. P14416; in the data active = potentiation above about 50%
#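 D2 cells co-treated with compound plus 50 nM dopamine (EC20) for 90 min at 37 deg C to detect potentiation. Beta-arrestin recruitment was read as enzyme-fragment luminescence after 1 h at ambient temperature. Full response was set by 57 uM dopamine.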
# D2 ag-1 – D2 dopamine receptor (human) agonism; AID 485358; hit rate 0.53% among 340,000; HEK293 T-REx D2 cells, calcium flux agonist mode; P14416; activation, % at 2 µM;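 active = activation over 3 SD above normal in the single-dose calcium agonist read, cut at about 30% in these data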; also: 0% is about no effect
#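 In this primary screen, compounds producing a positive calcium signal within 180 s of addition to tetracycline-induced, force-coupled HEK293 Trex D2 cells are flagged; cells are dye-loaded with a no-wash calcium kit beforehand.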
# D2 PAM-2 – D2 dopamine receptor (human) potentiation | P14416 | HEK293 T-REx D2, calcium flux, EC20 dopamine potentiation | potentiation, % at 10 µM | hit rate 0.34% among 340,000;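 active = potentiation over 3 SD above the plate norm, cut at about 30% in these data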; also: 0% is about no effect
#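 Calcium flux readout, no-wash dye, 1 read/s. Inducible HEK293 Trex D2 line, overnight 30 C. Compound alone 180 s (agonist flags), then EC20 dopamine, another 180 s to score potentiation.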
# D2 ag-2 – agonists of human D2 dopamine receptor (beta-arrestin); DiscoveRx PathHunter D2 beta-arrestin, luminescence, 90 min; 100% = 57 uM dopamine signal; activation, % (no concentration beside the values); hit rate 0.084% among 360,000; AID 624465; in the data active = activation above about 40%
#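 Agonist mode: compounds alone added to overnight-plated D2 PathHunter cells for 90 min at 37 C, with 57 uM final dopamine (EC100) defining full response. Beta-arrestin recruitment detected by chemiluminescent reagent, read after 1 h at ambient temperature.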
# * = called active by the depositor; u = inconclusive; x = no result given; ! = not confirmed by another sample. Rows were chosen to be rich in hits. Some 2.4% of all compounds tested hit in one or more screens of this group.
SMILES,D2 antagonist,D2 PAM-1,D2 ag-1,D2 PAM-2,D2 ag-2
COc1ccc(-n2nc([N+](=O)[O-])c(=NCCc3ccccc3)n2O)cc1,-9,131*,-1,14,u
CN(C)S(=O)(=O)c1ccc(N2CCCC2)c(C(=O)NNC(=O)COc2ccccc2F)c1,57*,2,1,-5,-1
COc1ccc(-n2c(SCC(=O)Nc3ccccc3)nc3c(c2=O)SCC3)cc1,31*,-6,-1,12,-2
Cc1cc(NC(=O)CN2CC(C)OC(C)C2)n(-c2nc3ccccc3s2)n1 (stereo not given),34*,-13,0,9,-2
Cc1coc2c1c(C)cc1oc(=O)c(CC(=O)NCCCCCC(=O)O)c(C)c12,2,7,0,46*,1
COc1ccc(Cn2c(O)c(C=Nc3ccccc3C(=O)O)c3ccccc3c2=O)cc1,32*,5,0,4,5
CCOCc1c(C(=O)N2CCN(CC(=O)Nc3ccc(F)cc3)CC2)oc2ccccc12,72*,4,0,-12,-4
Cc1cc(C)nc(SCc2cn3ccccc3n2)n1,38*,10,-1,-1,0
O=C1CCCCC1(O)Cc1ccc2c(c1)OCO2 (stereo not given),x,-1,x,x,1
COc1cccc(OC)c1C(=O)OCC(=O)NC1CCCCCC1,82*,-9,1,-4,-1
Cc1ccc(CN=c2c([N+](=O)[O-])nn(-c3ccc(Cl)cc3)n2O)cc1,11,5,-1,2,1
CC(NC(=O)c1ccco1)C(=O)N1CCN(C(c2ccccc2)c2ccccc2)CC1 (stereo not given),5,57*,-1,3,-3
O=C(CCNC(=O)c1ccc(Br)cc1)Nc1cccc(S(=O)(=O)N2CCCC2)c1,38*,-26,-1,-1,-4
CCOC(=O)CC1=C(C#N)C(c2cccnc2)C(C(=O)OCC)=C(N)O1 (stereo not given),38*,-9,0,2,-1
Cc1ccc(CNC(=O)c2ccc(Cl)c(S(N)(=O)=O)c2)n1C,-14,-2,-1,-2,-1
COc1cccc(C(=O)NCC2CCCN(C3CCCCC3)C2)c1OC (stereo not given),57*,1,1,-17,0
Cc1c(Cl)cccc1NC(=O)CC1SCCNC1=O (stereo not given),6,-5,0,0,-2
Cc1ccc(-n2nc(C)c(C(=O)NCCCN3CCN(c4ccccc4F)CC3)c2-n2cccc2)cc1,x,x,0,0,x
Cc1ccc(C2(C)NC(=O)N(CCOc3ccccc3)C2=O)cc1 (stereo not given),-12,9,0,-5,-4
CN(CCOc1ccc(Cl)cc1)CC(O)c1ccccc1 (stereo not given),-17,-17,-1,3,-2
CN(C)c1ccc(/C=C/C(=O)c2cccc(Br)c2)cc1,2,-6,113*,-3,2
CC(C)(C)c1cc(OC(=O)c2ccncc2)ccc1O,x,69*,x,0,9
Cc1nn(Cc2ccc(Cl)cc2)c(C)c1NC(=O)c1cc(-c2ccco2)on1,-12,-3,0,-4,2
CC1=C(C(=O)Nc2ccccc2)C(CC(C)C)n2nc(SCc3ccccc3C)nc2N1 (stereo not given),x,x,0,-6,x
O=C(c1ccc(-c2ccccc2)cc1)N1CCN(Cc2ccccn2)CC1,x,-1,x,x,-2
SMILES,D2 antagonist,D2 PAM-1,D2 ag-1,D2 PAM-2,D2 ag-2
Cc1ccc(C(C)C)cc1NC(=O)Nc1ccc([N+](=O)[O-])cc1,37*,-23,4,-23,9
CCNC(=S)NC1CC2CCCC(C1)N2Cc1ccco1 (stereo not given),6,-25,0,-19,2
CCOc1ccccc1N(C)S(=O)(=O)c1ccc2c(c1)CC(C)N2C(=O)C1CC1 (stereo not given),-14,5,0,6,-1
Cc1ccc(CNC(=O)c2ccc(CS(=O)(=O)c3ccccc3C)o2)cc1,1,2,-1,11,-3
CCOC(=O)N1CCC(NCCNC(=O)c2ccc(Cl)cc2)CC1,59*,-29,0,-26,0
CCCCOc1ccc(Cl)cc1CSc1nnc(CC)n1N,36*,9,1,x,1
Cc1ccccc1NC(=O)c1c(C)oc2ccc(O)c(CN3CCC(C)CC3)c12,x,x,0,6,x
COc1ccc(-c2[nH]c(-c3ccccc3)nc2SCC(=O)Nc2ccc3c(c2)OCO3)cc1,x,x,0,-14,x
CCCn1c(C2CCCN2c2nc(C)cs2)nc2cc(Cl)c(Cl)cc21 (stereo not given),9,-16,-1,-8,-1
CCN1C(=O)[C@H]2[C@@H](c3ccc(C)cc3)N3C(=O)N(c4ccccc4)C(=O)[C@@]3(Cc3ccc(Cl)cc3)[C@H]2C1=O,4,-72,2,5,-1
CCN(CC)S(=O)(=O)c1cccc(C(=O)NCC2(N3CCOCC3)CCCCC2)c1,39*,-2,0,3,-4
COc1cccc(NS(=O)(=O)c2ccc(Br)s2)c1,34*,-8,0,8,0
COc1cc(OC)cc(-c2nnc(NC(=O)c3ccc4c(c3)OCCO4)o2)c1,-3,0,0,-6,7
N/C(Cc1ccc(Cl)cc1)=N\OC(=O)c1cccc2ccccc12,-7,86*,2,-9,u
Cc1cc(OCc2nn[nH]n2)c2c(-c3ccccc3)cc(=O)oc2c1,51*,-1,-1,4,-3
CCOc1cccc(CNc2ccc(O)cc2)c1OCc1ccc(Cl)cc1,-15,91*,0,-7,u
COc1cc(OC)c(C(=O)Oc2ccc3c(c2)OCO3)cc1OC,30*,-6,0,13,1
Cc1ccc(OCCCCN2CCCC(C)C2)c([N+](=O)[O-])c1 (stereo not given),91*,-23,-1,-30,-1
CC(C)OC(=O)c1c(NC(=O)CCC(=O)O)sc2c1CCCCC2,3,-10,1,7,-2
COc1ccc(NC(=O)C2CCCN(c3cc(C)nc4ncnn34)C2)cc1 (stereo not given),30*,3,0,-11,2
COc1ccc(-c2nn(-c3ccccc3F)cc2CNCCn2nc(C)cc2C)cc1,37*,-14,0,-19,-4
O=C(NC1CCN(Cc2ccccc2)CC1)C1CCN(S(=O)(=O)c2ccc(Cl)cc2)CC1,33*,-17,1,-14,-6
Cc1ccc2c(=O)cc(C(=O)Nc3c(C)n(C)n(-c4ccccc4)c3=O)oc2c1C,x,x,0,-4,x
Cc1cc(NC(=O)CSc2nnc(-c3cccs3)n2N)no1,39*,-7,0,10,-2
